From ChEMBL document CHEMBL3988442, “University of Dundee, Small-Polar-MMV Screening Library” (2021)
Screen size: about 48,000 compounds; about 13,000 (27%) showed an effect of 50% or more. This is one part of the list.

The compounds below were run on Wolbachia pipientis (assay: Anti-Wolbachia Cell-Based Screen). Conditions: 5 µM.
Format: functional
Design: scale not given: in the data most compounds retested in dose-response had high values

Compared with `Cc1ccccc1C(C(=O)N(C)CCc1cn[nH]c1)N(C)C` (stereo not given), `CCCc1nnc(C(=O)N(C)Cc2cnc3ccccn23)o1` is lower in “Percent Effect” value: 13.24% for the first, -16.11% for the second.

First: O=C(c1ccc(C2CCCO2)s1)N1Cc2ccccc2C1 (stereo not given)
Second: Cc1ccsc1CNc1ccccc1C(=O)N1CCNC(=O)C1
The “Percent Effect” value of the first is lower: -6.563% for the first, 4.147% for the second.

First: CCOc1ccc(OCc2nccc(-c3cc(C(=O)O)ccn3)n2)cc1
Second: Cc1nc2cc(C(=O)N3C[C@@H](C(=O)O)[C@H](c4ccncc4)C3)ccc2[nH]1
The “Percent Effect” value of the first is lower: -79.36% for the first, -0.783% for the second.

First: Cc1csc(CN(C)c2cc(C)nc3c(C)c(C)nn23)n1
Second: Cc1cc(N(C)Cc2noc(C)n2)n2nc(C)c(C)c2n1
The “Percent Effect” value of the first is higher: 83.18% for the first, 14.08% for the second.

Going from `Cc1cc(N(C)Cc2ccsc2)n2nc(C)c(C)c2n1` to `Cc1ccc(N2CCCC(N(C)Cc3c(C)noc3C)C2)nn1` (stereo not given), the “Percent Effect” value rises from -6.917% to -3.849%.

First: CC(O)CN(c1ccccc1)S(=O)(=O)c1cc(C(=O)O)cc2c1CCC2 (stereo not given)
Second: Cc1cccc(C)c1NC(=O)c1cccc(CN2CCCC2C)c1 (stereo not given)
The “Percent Effect” value of the first is lower: 5.053% for the first, 11.58% for the second.

First: CCOc1cccc(C(=O)N2C[C@H]3CC[C@@H]2CN(C(=O)C2CCC2)C3)c1
Second: CCN(CC)c1ccc(C(=O)N2C[C@@H]3CC[C@H](C2)N(CCOC)C3)cc1
The “Percent Effect” value of the first is lower: -8.209% for the first, 14.63% for the second.

First: CN(C)CCN1C(=O)CCC12CCCN(C(=O)c1cccnc1)CC2.O=C(O)C(F)(F)F.O=C(O)C(F)(F)F (stereo not given)
Second: CN(C)CCN1C(=O)CCCC12CCCN(C(=O)c1ccncc1)C2.O=C(O)C(F)(F)F.O=C(O)C(F)(F)F (stereo not given)
The “Percent Effect” value of the first is lower: 104.4% for the first, 106.1% for the second.

Compared with `CN(C)CCN1C(=O)CCCC12CCCN(C(=O)c1cc[nH]n1)C2.O=C(O)C(F)(F)F` (stereo not given), `CN(C)CCN1CCOCC2(CCCN(C(=O)c3ccccn3)C2)C1.O=C(O)C(F)(F)F.O=C(O)C(F)(F)F` (stereo not given) is lower in “Percent Effect” value: 101.5% for the first, -9.412% for the second.

First: O=C(O)C(F)(F)F.O=C(c1ccoc1)N1CCCC2(CCC(=O)N2Cc2cccnc2)C1 (stereo not given)
Second: O=C(O)C(F)(F)F.O=C(c1ccoc1)N1CCCC2(CCC(=O)N2Cc2ccncc2)C1 (stereo not given)
The “Percent Effect” value of the first is lower: -3.168% for the first, -1.829% for the second.

Going from `Cc1cc(C(=O)N2CCCC3(COCCN(CCN(C)C)C3)C2)no1.O=C(O)C(F)(F)F.O=C(O)C(F)(F)F` (stereo not given) to `Cc1ccc(N2C[C@H]3CCC[C@@H](CN4CCOCC4)[C@H]3C2)nn1.O=C(O)C(F)(F)F`, the “Percent Effect” value rises from -4.031% to 7.309%.

Going from `Cn1cc(C2(C)CN(C(=O)Nc3ccccc3F)CCO2)cn1` (stereo not given) to `CC(C)C(=O)N1CCC2(CC1)NC(=O)c1ccccc12.Cl`, the “Percent Effect” value falls from 1.448% to -14.83%.

Going from `Cn1ncnc1CNc1ccc2c(c1)N(C(=O)OC(C)(C)C)CCC2` to `Cc1nsc(N2CCN(C(=O)Nc3ccc4[nH]ccc4c3)CC2)n1`, the “Percent Effect” value falls from 21.04% to 0.5995%.

Going from `Cc1nsc(N2CCCN(c3nc(C4CC4)ns3)CC2)n1` to `Cc1ccc(N2CCCC(NCc3nc(C)c(C)o3)C2)nn1` (stereo not given), the “Percent Effect” value falls from 3.492% to -3.745%.

Going from `Cc1ccc(N2CCCC(NCc3c(C)noc3C)C2)nn1` (stereo not given) to `Cc1ccc(N2CCCC(NCc3cc(C)on3)C2)nn1` (stereo not given), the “Percent Effect” value falls from 115% to 114.3%.

First: Cc1ccc(N2CCCC(NCc3ccccn3)C2)nn1 (stereo not given)
Second: Cc1ccc(N2CCCC(NCc3cscn3)C2)nn1 (stereo not given)
The “Percent Effect” value of the first is higher: 95.9% for the first, -5.01% for the second.

Going from `Cc1cc(CNC2CCCN(c3cccnn3)C2)no1` (stereo not given) to `Cc1ccc(N2CCCC(NCc3ccc(-n4ccnc4)cc3)C2)nn1` (stereo not given), the “Percent Effect” value rises from 3.501% to 9.457%.

Going from `O=C(C1SCCc2sccc21)N1CCC(O)CC1` (stereo not given) to `O=C(CCn1ccc(=O)[nH]c1=O)N1CCC(Oc2ncccc2Cl)CC1`, the “Percent Effect” value rises from -0.1428% to 8.092%.

Going from `Cn1ccc(CN2CCCC(CNS(C)(=O)=O)C2)cc1=O` (stereo not given) to `CCS(=O)(=O)NC1CCCN(Cc2ccn(C)c(=O)c2)C1` (stereo not given), the “Percent Effect” value rises from 2.475% to 5.979%.

Compared with `Cn1ccc(CN2CCC(COC3CCCC3)CC2)cc1=O`, `CN(C)CCC1CCN(Cc2ccn(C)c(=O)c2)CC1` is higher in “Percent Effect” value: 0.749% for the first, 112.8% for the second.

First: CCN(CC)CC1CCN(Cc2ccn(C)c(=O)c2)CC1
Second: Cn1ccc(CN2CCC(CCc3ccc(O)cc3)CC2)cc1=O
The “Percent Effect” value of the first is higher: 118.1% for the first, 11.88% for the second.

Compared with `Cn1ccc(C(=O)N2CCCC(c3cc(O)n(C)n3)C2)n1` (stereo not given), `Cn1cc(C(=O)N2CCCC(c3cc(O)n(C)n3)C2)cn1` (stereo not given) is higher in “Percent Effect” value: 89.67% for the first, 108% for the second.

Going from `CC(C)c1csc(C2CCCN(C(=O)c3ccc(=O)n(C)n3)C2)n1` (stereo not given) to `Cc1nc2cc(C(=O)N3C[C@@H](NS(C)(=O)=O)[C@H](C(C)C)C3)ccc2[nH]1`, the “Percent Effect” value rises from -15.66% to -4.009%.

First: COCCN1CCN(CC(=O)NC2(C#N)CCCC2)CC1C (stereo not given)
Second: O=C(CCn1cc(Cl)cn1)N1CCC2(CC1)[C@H](O)C[C@@H]2OCCO
The “Percent Effect” value of the first is higher: 16.28% for the first, -14.25% for the second.

Going from `CCc1cnc(NCc2nc(COC)no2)nc1` to `CCc1nc(C2CCCN2Cc2nc(CCOC)no2)no1` (stereo not given), the “Percent Effect” value falls from 3.706% to -0.7381%.

Compared with `COc1ncc(NCc2csc(-c3ccco3)n2)cc1C(N)=O`, `COCCNc1ncc(-c2cc(C)no2)c(-c2ccco2)n1` is higher in “Percent Effect” value: -5.121% for the first, 96.17% for the second.

Compared with `CCOCCN1CCN(Cc2nnc(-c3ccco3)o2)CC1`, `CCOCCCNc1ncc(-c2onc(C)c2C)c(-c2ccco2)n1` is higher in “Percent Effect” value: 1.125% for the first, 100.1% for the second.

Compared with `CCN(CC)CCNc1ncc(-c2cc(C)no2)c(-c2ccoc2C)n1`, `COCCNc1ncc(-c2onc(C)c2C)c(-c2ccco2)n1` is higher in “Percent Effect” value: -6.629% for the first, 94.53% for the second.

Compared with `CCCOCCCNc1nccc(-c2cn(C)nc2C)n1`, `CCCOc1ccc2c(c1)OCC(C(=O)NC(C)Cn1cccn1)=C2` (stereo not given) is higher in “Percent Effect” value: -3.491% for the first, 18.55% for the second.

Going from `CCc1cc(CN2CCC(CCC(=O)Nc3ccccc3Cl)CC2)on1` to `CCc1ccc(C2CCCCCN2Cc2nc(CCOC)no2)o1` (stereo not given), the “Percent Effect” value falls from 3.381% to -5.886%.

Going from `N#CCCN(CC1CCOC1)S(=O)(=O)c1c(F)cccc1Cl` (stereo not given) to `Cc1ccc(CNC2CCCc3c2cnn3Cc2ccccc2)s1.Cl` (stereo not given), the “Percent Effect” value rises from 4.348% to 8.556%.

First: COCCc1noc(CN2CCN(c3ccc(OC)cc3)C(=O)C2C)n1 (stereo not given)
Second: COc1ccc(N2CCN(Cc3nc(CSC)no3)C(C)C2=O)cc1 (stereo not given)
The “Percent Effect” value of the first is lower: 97.33% for the first, 106.8% for the second.

Going from `CSCc1noc(Cn2ncn3cccc3c2=O)n1` to `CSCc1noc(Cn2ccc3ccccc3c2=O)n1`, the “Percent Effect” value falls from 40.19% to 6.504%.

First: COc1ccc(N2CCN(Cc3nc(CSC)no3)CC2=O)cc1
Second: COc1ccc(N2CCN(C[C@@H](C)CO)CC2=O)cc1
The “Percent Effect” value of the first is higher: 98.96% for the first, -31.81% for the second.

First: CCN1CC2(CCN(Cc3nc(CSC)no3)CC2)CC1=O
Second: CC(=O)N1CC2(CCN(C(=O)c3cccc4[nH]ccc34)CC2)C1
The “Percent Effect” value of the first is higher: -1.733% for the first, -2.889% for the second.

Going from `CC(Cn1ccnc1)NC(=O)N1CCCN(Cc2cccs2)CC1` (stereo not given) to `CC(Cn1ccnc1)NC(=O)N1CCN(Cc2cccs2)CC1` (stereo not given), the “Percent Effect” value falls from 98.79% to 97.63%.

Compared with `Cc1cc(CN2CCN(C(=O)NC(C)Cn3ccnc3)CC2)no1` (stereo not given), `Cc1ccc(C(=O)N2CCN(C(=O)NC(C)Cn3ccnc3)CC2)o1` (stereo not given) is higher in “Percent Effect” value: -2.401% for the first, 0.8524% for the second.

First: O=C(NCCn1ccnc1)N1CCCN(Cc2cccs2)CC1
Second: CC(NC(=O)N1CCCN(Cc2cccs2)CC1)c1cccnc1 (stereo not given)
The “Percent Effect” value of the first is higher: 115.6% for the first, -8.61% for the second.

Compared with `CC(Cn1cccn1)NC(=O)N1CCN(Cc2cccs2)CC1` (stereo not given), `O=C1CCc2cc(NC(=O)N3CCCN(Cc4cccs4)CC3)ccc21` is lower in “Percent Effect” value: 7.648% for the first, 4.237% for the second.

First: O=C(Nc1ccc2c(c1)OCCO2)N1CCCN(Cc2cccs2)CC1
Second: O=C(CN1CCNCC1)NCc1ccc2sccc2c1
The “Percent Effect” value of the first is higher: -12.77% for the first, -21.43% for the second.

Compared with `O=C1CCCN1CCN1CCCCC1Cn1cccn1` (stereo not given), `Cc1nnc(CCNC(=O)c2coc(CN3CCOCC3)c2)s1` is higher in “Percent Effect” value: -13.35% for the first, -3.668% for the second.

Going from `COc1cc(C2C3=C(COC3=O)Nc3[nH]nc(C)c32)cc2c1OCO2` (stereo not given) to `Cc1n[nH]c(C)c1CCNC(=O)Nc1ccc2c(c1)COC2`, the “Percent Effect” value falls from -6.627% to -11.47%.

Compared with `O=C(CN1CCNC1=O)NCc1ccc2sccc2c1`, `O=C(Cn1ccc(=O)cc1)NCc1ccc2sccc2c1` is lower in “Percent Effect” value: 117.7% for the first, -4.934% for the second.

First: CC(C)C(=O)N1CCC(C)(c2cc[nH]n2)CC1
Second: CC(=O)N1CCC(C)(c2cc[nH]n2)CC1
The “Percent Effect” value of the first is lower: 145.9% for the first, 158.8% for the second.

Going from `CC(C)C(=O)N1CCC2(CC1)NC(=O)[C@H]1CN(C(=O)N(C)C)C[C@H]12` to `CC1(c2cc[nH]n2)CCN(C(=O)c2ccc(Cl)cc2)CC1`, the “Percent Effect” value rises from -23.47% to 120.3%.

Compared with `COc1ccc(N)c(N2CCN(C(C)=O)CC2)n1`, `Cc1nc2cc(C(=O)N3C[C@@H](C(=O)O)[C@H](C4CC4)C3)ccc2[nH]1` is lower in “Percent Effect” value: -3.558% for the first, -4.344% for the second.

First: O=c1c(C(F)(F)F)cccn1Cc1nnc(-c2cccnc2)o1
Second: Cc1oc(-c2ccccc2)nc1C(=O)NC1=NCCS1
The “Percent Effect” value of the first is lower: -24.3% for the first, -10.94% for the second.

Compared with `CCC[C@H]1CN(C(=O)c2ccc3[nH]c(CO)nc3c2)C[C@@H]1N`, `N[C@H]1CN(C(=O)c2ccc3[nH]c(CO)nc3c2)C[C@@H]1c1ccccc1` is higher in “Percent Effect” value: 98.53% for the first, 103.3% for the second.

Compared with `N[C@H]1CN(C(=O)CCC(F)(F)F)C[C@@H]1c1ccccc1`, `Nc1nc(CCC(=O)N2C[C@H](c3ccccc3)[C@@H](N)C2)cs1` is lower in “Percent Effect” value: 7.576% for the first, -7.394% for the second.

Going from `N[C@H]1CN(C(=O)c2ccc3[nH]c(=O)c(=O)[nH]c3c2)C[C@@H]1c1ccccc1` to `N[C@H]1CN(C(=O)CCc2ccccn2)C[C@@H]1c1ccccc1`, the “Percent Effect” value falls from 97.68% to 8.322%.
